20 compounds from PubChem BioAssay can be followed below.

A short description of experiment [1]: antimalarial activity against Dd2 strain (AID 2302;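 active means growth inhibition above 50% at the single 2 µM test dose, taken to imply half-maximal potency below 2 µM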;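 further: 0% = DMSO untreated growth and 100% = chloroquine plus artemisinin killed control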). The settings on record: P. falciparum Dd2 in RBCs, LDH growth readout, 72 h; at 2 µM; stronger effect = higher value.
Experiment [2] can be described thus: HepG2 cytotoxicity, primary screen, cytotoxicity control for P. falciparum antimalarial project, cell-based, ATP luminescence (AID 2303;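 active means inhibition above 50%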;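 further: 0% = DMSO wells and 100% = digitonin-killed cells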). The settings on record: HepG2 viability, 24-48 h, at 10 µM, stronger effect = higher value.
The target of experiment [3] is L-lactate dehydrogenase (Plasmodium falciparum (isolate CDC / Honduras)) (UniProt Q27743). Put plainly: PfLDH activity inhibition – cell lysate, 3D7 strain, counter-screen for P. falciparum growth inhibition project (AID 2304).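 Further: 0% = vehicle and 100% = reference inhibitor.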 The settings on record: P. falciparum 3D7 crude extract, LDH APAD/NBT absorbance; at 2 µM; stronger effect = higher value. A general note: The purpose of a counterscreen is to sort out artefacts and off-target activity.
Sequence of L-lactate dehydrogenase (Plasmodium falciparum (isolate CDC / Honduras)) (Q27743 whole entry, looked up): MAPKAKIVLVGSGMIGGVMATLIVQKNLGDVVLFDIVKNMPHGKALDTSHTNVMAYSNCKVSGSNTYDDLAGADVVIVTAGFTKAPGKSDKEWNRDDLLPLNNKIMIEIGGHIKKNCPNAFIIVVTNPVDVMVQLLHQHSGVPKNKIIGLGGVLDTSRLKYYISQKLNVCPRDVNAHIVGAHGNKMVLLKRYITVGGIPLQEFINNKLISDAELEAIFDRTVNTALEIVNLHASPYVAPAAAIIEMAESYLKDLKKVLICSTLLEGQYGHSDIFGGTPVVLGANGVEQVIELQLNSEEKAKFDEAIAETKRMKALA

A short description of experiment [4]: inhibition of 3D7 malaria parasite growth – strain 3D7 (AID 2306).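 Further: 0% = DMSO wells and 100% = chloroquine plus artemisinin control wells.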 The settings on record: P. falciparum 3D7 erythrocytic growth, LDH absorbance, 72 h; at 2 µM; stronger effect = higher value.
In experiment [5] the target is Calcium-dependent protein kinase 1 (Plasmodium falciparum (isolate 3D7)) (UniProt P62344). Put plainly: PfCDPK1 kinase inhibitors, biochemical, TCAMS library (AID 1159585; cut-off not given, nearly all actives have IC50 up to about 0.98 µM;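 further: inhibitors leave more ATP so luminescence rises with inhibition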). Conditions: recombinant PfCDPK1, Kinase-Glo ATP depletion luminescence. On the technique in general: In Kinase-Glo more light means more ATP remaining.
Sequence of Calcium-dependent protein kinase 1 (Plasmodium falciparum (isolate 3D7)) (P62344 whole entry, looked up): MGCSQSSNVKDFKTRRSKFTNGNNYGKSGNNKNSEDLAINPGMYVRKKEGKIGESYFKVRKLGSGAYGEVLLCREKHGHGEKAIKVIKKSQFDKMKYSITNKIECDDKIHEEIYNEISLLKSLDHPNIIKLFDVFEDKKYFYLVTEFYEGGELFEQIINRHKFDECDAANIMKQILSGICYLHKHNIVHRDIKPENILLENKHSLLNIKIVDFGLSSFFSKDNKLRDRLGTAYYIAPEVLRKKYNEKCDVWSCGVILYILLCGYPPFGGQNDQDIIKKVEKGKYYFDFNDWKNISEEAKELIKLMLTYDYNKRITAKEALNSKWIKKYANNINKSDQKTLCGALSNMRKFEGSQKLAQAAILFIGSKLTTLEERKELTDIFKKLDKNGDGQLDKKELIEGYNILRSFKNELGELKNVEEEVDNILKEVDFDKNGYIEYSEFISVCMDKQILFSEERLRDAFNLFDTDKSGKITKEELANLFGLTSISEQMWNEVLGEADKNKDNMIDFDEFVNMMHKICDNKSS
For experiment [6], the target named is Plasmodium falciparum protein kinase 6 (PK6, PF3D7_1337100) (UniProt Q8IDW1). Kind of experiment: PfPK6 kinase inhibitors, biochemical, TCAMS library (AID 1159586). Conditions: recombinant PfPK6, Kinase-Glo ATP depletion luminescence.
Sequence of Plasmodium falciparum protein kinase 6 (PK6, PF3D7_1337100) (Q8IDW1 1-305): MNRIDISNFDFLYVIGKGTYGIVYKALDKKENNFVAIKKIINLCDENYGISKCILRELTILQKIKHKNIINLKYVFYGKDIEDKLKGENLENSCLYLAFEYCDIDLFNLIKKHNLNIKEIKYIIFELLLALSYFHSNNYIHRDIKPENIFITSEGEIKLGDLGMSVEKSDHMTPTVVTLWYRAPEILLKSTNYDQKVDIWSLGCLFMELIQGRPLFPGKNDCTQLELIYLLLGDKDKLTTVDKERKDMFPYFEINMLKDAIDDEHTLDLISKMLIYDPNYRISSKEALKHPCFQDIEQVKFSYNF
In experiment [7] the target is Protein kinase 7 (PK7), Plasmodium falciparum 3D7 (PF3D7_0213400) (UniProt Q7YTF7). Put plainly: inhibition of Plasmodium PK7 catalytic activity – biochemical, TCAMS antimalarial set, Kinase-Glo luminescence (AID 1159587). The settings on record: recombinant PfPK7, Kinase-Glo ATP depletion luminescence.
Sequence of Protein kinase 7 (PK7), Plasmodium falciparum 3D7 (PF3D7_0213400) (Q7YTF7 1-343): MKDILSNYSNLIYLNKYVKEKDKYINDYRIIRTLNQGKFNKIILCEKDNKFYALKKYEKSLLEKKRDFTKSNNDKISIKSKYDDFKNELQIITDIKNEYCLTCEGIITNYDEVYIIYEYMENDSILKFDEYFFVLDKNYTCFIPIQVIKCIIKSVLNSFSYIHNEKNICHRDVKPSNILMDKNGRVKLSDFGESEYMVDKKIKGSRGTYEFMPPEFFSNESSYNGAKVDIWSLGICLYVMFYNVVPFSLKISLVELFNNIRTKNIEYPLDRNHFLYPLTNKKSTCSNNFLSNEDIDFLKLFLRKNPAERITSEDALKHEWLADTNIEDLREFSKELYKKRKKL
Experiment [8] has as its target Calcium-dependent protein kinase 4 (Plasmodium falciparum (isolate 3D7)) (UniProt Q8IBS5). Kind of experiment: PfCDPK4 kinase inhibitors, biochemical, TCAMS library (AID 1159588; cut-off not given, nearly all actives have IC50 up to about 0.91 µM). Conditions: recombinant PfCDPK4, Kinase-Glo ATP depletion luminescence.

A number with no mark means an inactive call. For some of these results: Potency and affinity values are given separately. Activity calls are given as the source filed them. Unless noted, how the calls were made is not given here.

A word on the inhibition: it is the relative decrease from the control value, in per cent.

Sequence of Calcium-dependent protein kinase 4 (Plasmodium falciparum (isolate 3D7)) (Q8IBS5 whole entry, looked up): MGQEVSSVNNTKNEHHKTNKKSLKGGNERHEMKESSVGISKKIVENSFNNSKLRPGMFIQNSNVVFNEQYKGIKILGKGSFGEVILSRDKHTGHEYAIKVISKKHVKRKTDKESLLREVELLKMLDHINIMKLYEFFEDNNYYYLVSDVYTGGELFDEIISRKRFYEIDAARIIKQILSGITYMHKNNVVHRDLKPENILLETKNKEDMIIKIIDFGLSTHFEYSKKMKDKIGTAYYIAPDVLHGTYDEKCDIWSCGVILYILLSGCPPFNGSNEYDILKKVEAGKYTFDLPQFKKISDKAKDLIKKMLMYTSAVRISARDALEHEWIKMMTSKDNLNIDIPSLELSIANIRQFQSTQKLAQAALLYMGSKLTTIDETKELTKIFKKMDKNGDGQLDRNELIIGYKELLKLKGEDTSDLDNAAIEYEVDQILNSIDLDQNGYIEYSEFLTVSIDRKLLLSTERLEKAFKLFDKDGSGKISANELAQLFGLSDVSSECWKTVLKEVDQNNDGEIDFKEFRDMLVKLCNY

For `CCCN(CC1CC1)c1ncc(-c2ccccc2CNCc2ccccc2O)cn1`, the growth inhibition was 98% (active) in experiment [1] and 100% (active) in experiment [4]. Also, the inhibition in experiment [2] was 4%; in experiment [3], -4%. Further, the result in experiment [5], in experiment [6], in experiment [7] and in experiment [8] was inactive.

Regarding `CCCC(=O)c1cnc2c(OCCCc3cnc[nH]3)cccc2c1Nc1c(C)cccc1C`, the results for the growth inhibition in experiment [1] and in experiment [4] were 14% and 98% (active), respectively. In addition, the inhibition was 20% in experiment [2] and 3% in experiment [3]. Besides, the result in experiment [5], in experiment [6], in experiment [7] and in experiment [8] was inactive.

With `Cc1cccc2c3c([nH]c12)C1(CCN(Cc2ccccc2)CC1)NC(C(=O)NCc1ccccc1)C3` (stereo not given), the values for the growth inhibition in experiment [1] and in experiment [4] were 8% and 81% (active), respectively. For the same compound, the inhibition in experiment [2] was -4%; in experiment [3], -2%. Also, the outcome in experiment [5], in experiment [6], in experiment [7] and in experiment [8] was inactive.

Consider `O=C(NC1CCN(c2ccnc3cc(Cl)ccc23)C1)c1ccc(F)cc1` (stereo not given), for which the growth inhibition in experiment [1] is 97% (active); in experiment [4], 94% (active). The figures for the inhibition in experiment [2] and in experiment [3] were 26% and 4%, respectively. Further, the outcome in experiment [5], in experiment [6], in experiment [7] and in experiment [8] was inactive.

For the compound `Cc1ccc(NC(=O)N2CCC(n3c(-c4ccccc4)nc4cccnc43)CC2)cc1F`, the growth inhibition in experiment [1] is 85% (active); in experiment [4], 96% (active). Moreover, the inhibition in experiment [2] is 23%; in experiment [3], 2%. In addition, the result in experiment [5], in experiment [6], in experiment [7] and in experiment [8] was inactive.

Turning to `O=C(c1cc(C(=O)NC2CCCCC2)c(=O)n(C2CCCCC2)c1)c1cc(F)ccc1O`, the growth inhibition is 98% (active) in experiment [1] and 99% (active) in experiment [4]. Further, the figures for the inhibition in experiment [2] and in experiment [3] were 22% and -2%, respectively. The result in experiment [5], in experiment [6], in experiment [7] and in experiment [8] was inactive.

As for `c1ccc(CNCc2ccc(-c3cccc(-c4nc5ccccc5[nH]4)c3)cc2)cc1`, the growth inhibition in experiment [1] is 78% (active); in experiment [4] it was 101% (active). Also, the inhibition in experiment [2] is 55% (active); in experiment [3], -2%. The result in experiment [5], in experiment [6], in experiment [7] and in experiment [8] was inactive.

With `COc1ccc2nc3cc(Cl)ccc3c(Nc3ccc(O)c(CNC(C)C)c3)c2c1`, the values for the growth inhibition in experiment [1] and in experiment [4] were 100% (active) and 102% (active), respectively. Further, the inhibition in experiment [2] was 5%; in experiment [3], -1%. Further, the outcome in experiment [5], in experiment [6], in experiment [7] and in experiment [8] was inactive.

`Cc1nc(-c2ccc3c(c2)CCN(CCC2CCC(NC(=O)c4cc5cccc(Cl)c5[nH]4)CC2)CC3)no1` (stereo not given): the growth inhibition in experiment [1] is 46%; in experiment [4], 100% (active). Further, the inhibition in experiment [2] is 36%; in experiment [3], 2%. In addition, the result in experiment [5], in experiment [6], in experiment [7] and in experiment [8] was inactive.

`Cc1nnsc1C(=O)Nc1cccc(-c2ccc(-c3nc4c(C)cccc4[nH]3)s2)c1`: the figures for the growth inhibition in experiment [1] and in experiment [4] were 44% and 100% (active), respectively. Further, the values for the inhibition in experiment [2] and in experiment [3] were 46% and 4%, respectively. For the same compound, the result in experiment [5], in experiment [6], in experiment [7] and in experiment [8] was inactive.

On to `COc1ccc(NC(=O)[C@H](Cc2ccccc2)Nc2cc(C)nc(NCCN3CCCC3)n2)cc1`, for which the growth inhibition in experiment [1] is 3%; in experiment [4] it was 97% (active). In addition, the inhibition is 15% in experiment [2] and -2% in experiment [3]. For the same compound, the result in experiment [5], in experiment [6], in experiment [7] and in experiment [8] was inactive.

For the compound `CC(C)(C)c1cc(N=NC(=O)c2ccncc2)cc(C(C)(C)C)c1O`, the growth inhibition in experiment [1] and in experiment [4] was 99% (active) each time. In addition, the inhibition in experiment [2] is 47%; in experiment [3], 1%. The result in experiment [5], in experiment [6], in experiment [7] and in experiment [8] was inactive.

Consider `Cc1cc(=O)c(-c2ccc(Oc3cccc(Cl)c3)cc2)c(C)[nH]1`, for which the results for the growth inhibition in experiment [1] and in experiment [4] were 89% (active) and 95% (active), respectively. Also, the inhibition was 23% in experiment [2] and 0% in experiment [3]. Also, the outcome in experiment [5], in experiment [6], in experiment [7] and in experiment [8] was inactive.

In the case of `Cc1cc(N[C@@H](Cc2ccccc2)C(=O)NC2CCCC2)nc(Nc2ccccc2)n1`, the growth inhibition was 82% (active) in experiment [1] and 100% (active) in experiment [4]. Moreover, the inhibition in experiment [2] was 3%; in experiment [3], 0%. Also, the outcome in experiment [5], in experiment [6], in experiment [7] and in experiment [8] was inactive.

For `CCCc1cc(Cc2cnc(N)nc2N)ccc1OCCCCCC(=O)OCC`, the growth inhibition in experiment [1] is 1%; in experiment [4], 97% (active). In addition, the inhibition was -11% in experiment [2] and 0% in experiment [3]. For the same compound, the outcome in experiment [5], in experiment [6], in experiment [7] and in experiment [8] was inactive.

Consider `COc1ccc(C=NNc2ccnc3cc(F)c(C)cc23)c2ccccc12`, for which the growth inhibition was 85% (active) in experiment [1] and 101% (active) in experiment [4]. Moreover, the inhibition in experiment [2] was -6%; in experiment [3], 3%. Moreover, the result in experiment [5], in experiment [6], in experiment [7] and in experiment [8] was inactive.

Turning to `CC1CCc2c(C(=O)N3CCc4ccccc4C3)csc2C1` (stereo not given), the figures for the growth inhibition in experiment [1] and in experiment [4] were 75% (active) and 99% (active), respectively. For the same compound, the inhibition in experiment [2] was 9%; in experiment [3], -3%. Also, the outcome in experiment [5], in experiment [6], in experiment [7] and in experiment [8] was inactive.

For the compound `COc1ccc(-c2nc(NC(=O)CS(=O)(=O)c3ccc(OC)cc3)sc2C)cc1`, the growth inhibition is 89% (active) in experiment [1] and 95% (active) in experiment [4]. The inhibition in experiment [2] is 6%; in experiment [3], -2%. The outcome in experiment [5], in experiment [6], in experiment [7] and in experiment [8] was inactive.

As for `Cc1cccc2[nH]c(-c3cccc(-c4cccc(C(=O)NCCN5CCCC5)c4)c3)nc12`, the growth inhibition in experiment [1] is 75% (active); in experiment [4], 100% (active). For the same compound, the inhibition was 21% in experiment [2] and 1% in experiment [3]. Moreover, the result in experiment [5], in experiment [6], in experiment [7] and in experiment [8] was inactive.

Turning to `COc1ccccc1NC(=O)Nc1ccc(-c2ccc(-c3nc4ccc(C(F)(F)F)cc4[nH]3)cc2)cc1`, the growth inhibition in experiment [1] was 61% (active); in experiment [4], 101% (active). Also, the inhibition in experiment [2] is 52% (active); in experiment [3], 3%. In addition, the result in experiment [5], in experiment [6], in experiment [7] and in experiment [8] was inactive.
